For 18 compounds, outcome and AC50 results are on record in PubChem BioAssay (EPA / NIEHS).

The structures appear in SMILES notation. The source made the active and inactive calls. How the source made its calls: active means hit-call score of the fitted dose curve at least 0.9, where 1 is the maximum; inactive means score below 0.9.

Experiment [1] in a line: CCTE_Padilla_ZF_Score.Tail: CCTE's 144 Hour Post-fertilization zebrafish Assay Score for Tail Malformation, Padilla Lab (AID 2284414). The gist of the method:
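Tail malformations were scored at 6 dpf by two blinded assessors under a stereo microscope. Chorionated embryos had been exposed from 6-8 hpf in sealed wells of 10% Hanks' at 26 C, then rinsed free of chemical at 5 dpf.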

Experiment [2] can be described thus: CCTE_Padilla_ZF_Score.Blood_pooling: CCTE's 144 Hour Post-fertilization zebrafish Assay Score for Blood Pooling, Padilla Lab (AID 2284415). The method in brief: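 Blood pooling was scored at 6 dpf under a stereo microscope by two blinded assessors, fitted upward against DMSO. Single embryos were dosed at 6–8 hpf in 10% Hanks', kept sealed at 26C (14:10 h cycle) and rinsed at 5 dpf.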

Experiment [3] can be described thus: CCTE_Padilla_ZF_Score.Any: CCTE's 144 Hour Post-fertilization zebrafish Assay Score for Any Mortality or Malformation, Padilla Lab (AID 2284416). The gist of the method: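 Wild-type zebrafish embryos with chorions, one per well in 10% Hanks' from 6–8 hpf, dosed in sealed plates at 26 C, 14:10 h light:dark; rinsed at 5 dpf; blinded scoring at 6 dpf for death or malformation, versus DMSO.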

For the next experiment, the system named is TTR (gene 7276). Description: CCTE_GLTED_hTTR_0.125uM: CCTE's human Transthyretin (hTTR) Inhibition Assay, with 0.125uM TTR, Great Lakes Toxicology and Ecology Division (GLTED) Lab (AID 2284431).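 Further: hits lower the fluorescence signal relative to DMSO baseline.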 The method in brief: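 TTR at 0.125uM incubated 2 h with test chemical; displacement of bound ANSA read by fluorescence (ex 380, em 475). Activity is signal loss versus DMSO baseline.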

For the compound `O=S(=O)(OCCOC(F)(F)F)C(F)(F)F`, the result in experiment [1], in experiment [2] and in experiment [3] was inactive.
Usually AC50 stands for the concentration giving half of the maximal activity seen. With `O=C(Cl)C(F)(F)C(F)(F)C(F)(F)C(F)(F)C(F)(F)C(F)(F)C(F)(F)C(F)(F)F`, the compound was classed as inactive in experiment [1] and in experiment [2]. The AC50 in experiment [3] is 29.4 µM (active).
As to `O=C(O)C(F)(F)C(F)(F)C(F)(F)C(F)(F)C(F)(F)C(F)(F)C(F)(F)C(F)(F)C(F)(F)C(F)(F)C(F)(F)C(F)(F)F`, the call in experiment [1], in experiment [2] and in experiment [3] was inactive.
In the case of `O=C(O)C=C(C(F)(F)F)C(F)(F)F`, the compound was called inactive in experiment [1], in experiment [2] and in experiment [3].
On to `C=CC(=O)OCC(F)(F)C(F)(F)C(F)(F)C(F)(F)C(F)(F)C(F)(F)C(F)(F)F`, for which the result in experiment [1], in experiment [2] and in experiment [3] was inactive.
Take `C=CC(=O)OCC(F)(F)C(F)(F)C(F)(F)C(F)(F)COC(=O)C=C`: the result in experiment [1] and in experiment [2] was inactive. The AC50 in experiment [3] is 4.38 µM (active).
`CC(Cc1ccc(O)c(O)c1)C(C)Cc1ccc(O)c(O)c1` (stereo not drawn): in the experiment with TTR (gene 7276), the AC50 is 0.0909 µM (active).
`O=C(O)C(F)(F)C(F)(F)C(F)F`: the compound was called inactive in experiment [1], in experiment [2] and in experiment [3].
Turning to `c1ccc(B(c2ccccc2)c2ccccc2)cc1`, the AC50 in the experiment with TTR (gene 7276) was 1.6 µM (active).
Consider `O=C(O)C(F)(F)C(F)(F)C(F)(F)C(F)(F)C(F)(F)C(F)(F)C(F)(F)C(F)(F)Cl`, for which the result in experiment [1] and in experiment [2] was inactive. In experiment [3], the AC50 is 10 µM (active).
`O=C(O)C(F)(F)C(F)(F)C(F)(F)C(F)(F)C(F)(F)C(F)(F)C(F)(F)C(F)(F)C(F)(F)C(F)(F)C(F)(F)C(F)(F)C(F)(F)F`: the compound was called inactive in experiment [1], in experiment [2] and in experiment [3].
Turning to `FC(F)(F)C(F)(F)C(F)(F)C(F)(F)C(F)(F)C(F)(F)C(F)(F)I`, the compound was called inactive in experiment [1] and in experiment [2]. Also, in experiment [3], the concentration at half-maximal activity (AC50) is 12.4 µM (active).
For the compound `C=CC(F)(F)C(F)(F)C(F)(F)C(F)(F)C(F)(F)C(F)(F)C(F)(F)C(F)(F)F`, the outcome in experiment [1], in experiment [2] and in experiment [3] was inactive.
For `Cc1ccc(S(=O)(=O)NCl)cc1`, in the experiment on TTR (gene 7276), the AC50 was 44.5 µM (active).
As to `O=C(O)C(F)(F)C(F)(F)C(F)(F)C(F)(F)F`, the compound was classed as inactive in experiment [1], in experiment [2] and in experiment [3].
For the compound `O=C(O)C(F)(F)C(F)(F)C(F)(F)F`, the compound was called inactive in experiment [1], in experiment [2] and in experiment [3].
For the compound `FC(F)(F)C(F)(F)CNCC(F)(F)C(F)(F)F`, the outcome in experiment [1] and in experiment [2] was inactive. For the same compound, in experiment [3], the AC50 was 0.00326 µM (active).
For `FC(F)(F)C(F)(F)C(F)(F)CI`, the result in experiment [1], in experiment [2] and in experiment [3] was inactive.
